Assay outcomes deposited in PubChem BioAssay by several laboratories.
ARNT-TACC3 inh – disrupts binding between human ARNT and TACC3 | hit rate 0.66% among 390,000 | inhibition, % at 9.99 µM | AlphaScreen His-ARNT PAS-B/GST-TACC3 binding, luminescence; TACC3 fragment carries E629A point mutation;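 active = mean inhibition of replicates at least 50% and at least half of replicates each reaching 50%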
DAGLB inh – diacylglycerol lipase beta (human) inhibition | Q8NCG7 | HEK293T DAGLB membrane lysate, EnzChek fluorogenic substrate | inhibition, % at 5.17 µM | hit rate 0.059% among 340,000 | AID 504411; in the data active = inhibition above about 34%
Target sequence (Q8NCG7 whole entry, looked up): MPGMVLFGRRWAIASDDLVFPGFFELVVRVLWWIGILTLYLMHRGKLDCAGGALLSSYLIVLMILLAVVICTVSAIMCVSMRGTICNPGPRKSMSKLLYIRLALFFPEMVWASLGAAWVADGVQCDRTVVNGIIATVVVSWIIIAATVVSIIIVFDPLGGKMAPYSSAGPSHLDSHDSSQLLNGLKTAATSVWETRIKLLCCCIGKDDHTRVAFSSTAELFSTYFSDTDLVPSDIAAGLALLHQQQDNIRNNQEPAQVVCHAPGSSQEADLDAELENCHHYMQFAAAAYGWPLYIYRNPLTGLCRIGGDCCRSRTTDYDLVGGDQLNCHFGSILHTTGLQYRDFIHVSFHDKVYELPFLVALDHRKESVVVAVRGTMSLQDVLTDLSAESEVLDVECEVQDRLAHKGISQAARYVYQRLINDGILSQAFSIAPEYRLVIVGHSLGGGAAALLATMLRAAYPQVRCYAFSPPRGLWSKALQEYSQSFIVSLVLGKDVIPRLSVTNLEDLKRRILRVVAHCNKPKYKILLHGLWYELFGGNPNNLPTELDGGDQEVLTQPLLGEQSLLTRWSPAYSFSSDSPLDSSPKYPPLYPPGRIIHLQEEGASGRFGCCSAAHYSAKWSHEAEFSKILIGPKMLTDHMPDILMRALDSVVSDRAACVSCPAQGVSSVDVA
Neddylation inh – inhibitors of human cullin neddylation | TR-FRET cullin neddylation, biochemical | hit rate 0.58% among 360,000 | P61081+Q13564 | inhibition, % at 25 µM; in the data active = inhibition above about 36%
NadD inh – inhibitors of Staphylococcus aureus NadD. purified NadD enzyme, colorimetric absorbance read-out. inhibition, % at 20 µM. hit rate 0.78% among 360,000. AID 602399; in the data active = inhibition above about 26%
sPLA2-III inh – Inhibits HGIII-sPLA2 liposome hydrolysis, primary screen | QFRET BODIPY PC-A2 liposome hydrolysis, fluorescence | inhibition, % at 12.2 µM | hit rate 0.56% among 370,000 | AID 743126;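 active = inhibition above mean plus 3 SD of compounds lying within the high and low control bounds, cut at about 19% in these data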
Neddyl conf – cullin neddylation inhibition, confirmation | shares compounds with Neddylation inh | calls only at 25 µM | hit rate 13% among 1,800 | TR-FRET cullin neddylation biochemical assay; in the data active = inhibition above about 40%;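 also: neddylation substrate is the cullin 1 ring ligase complex with SKP2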
Large screens that a line does not name were inactive (follow-up assays come after a bar, where shown); ! = a repeat was not active. An excerpt weighted towards active compounds, which were near 2% of everything screened.

Cc1ccc2[nH]c(=O)c(C3=NN(C(=O)CCC(=O)O)C(c4cccs4)C3)c(-c3ccccc3)c2c1 (configuration not stated)	Neddylation inh 43 | Neddyl conf inactive
CN(Cc1ccccc1F)C(=O)CN1c2cccc3cccc(c23)S1(=O)=O	Neddylation inh 50 | Neddyl conf active
O=c1ccc(/C=C/c2ccccc2)nn1Cc1ccc(F)cc1	Neddylation inh 45 | Neddyl conf inactive
COc1ccc(CNC(=O)C[C@H]2CC[C@H](NC(=O)c3cccc(F)c3)[C@H](CO)O2)cc1	none (no result: DAGLB inh, Neddylation inh, NadD inh, sPLA2-III inh)
CCC(C)NC(=O)CN1c2cccc3cccc(c23)S1(=O)=O (configuration not stated)	Neddylation inh 42 | Neddyl conf inactive
COCCCn1c(C)cc(C(=O)CN2c3cccc4cccc(c34)S2(=O)=O)c1C	Neddylation inh 37 | Neddyl conf inactive
Cc1[nH]n(-c2ccccc2)c(=O)c1/C=N\NC(=O)C1COc2ccccc2O1 (configuration not stated)	ARNT-TACC3 inh 61.2
CCCCN(C)C(=O)c1cc2cc3ccc(OC)cc3nc2o1	Neddylation inh 58 | Neddyl conf active
CO[C@@H]1CN(C)C(=O)c2cc(NC(=O)C3CC3)ccc2OC[C@@H](C)N(Cc2ccccc2)C[C@@H]1C	none (no result: DAGLB inh, Neddylation inh, NadD inh, sPLA2-III inh)
O=C(N/N=C/c1sc(N2CCOCC2)nc1-c1ccccc1)c1ccc(O)cc1	Neddylation inh 59 | Neddyl conf active
COc1ccc(C(CCN2CCOCC2)c2c(OC)cc(OC)c3c(-c4ccccc4)cc(=O)oc23)cc1 (configuration not stated)	Neddylation inh 45 | Neddyl conf inactive
COc1cccc(S(=O)(=O)N[C@@H]2CC[C@@H](CCNC(=O)Nc3cc(F)ccc3F)O[C@@H]2CO)c1	none (no result: DAGLB inh, Neddylation inh, NadD inh, sPLA2-III inh)
C[C@H](CO)N1C[C@H](C)[C@@H](CN(C)C(=O)Nc2ccc(F)cc2)Oc2c(NC(=O)NC3CCCCC3)cccc2C1=O	none (no result: DAGLB inh, Neddylation inh, NadD inh, sPLA2-III inh)
Nc1ncccc1C(=O)OCC(=O)N1CCN(S(=O)(=O)c2ccc(Cl)cc2)CC1	Neddylation inh 62
O=C(/C=C/c1cccs1)Nc1ccc(N2CCOCC2)c(S(=O)(=O)Nc2ccccc2Cl)c1	none
COc1ccc(C(CCN2CCCC2)c2c(OC)cc(OC)c3c(-c4ccccc4)cc(=O)oc23)cc1 (configuration not stated)	none
CC(=O)Nc1cccc(NC(=O)CN2c3cccc4cccc(c34)S2(=O)=O)c1	Neddylation inh 43 | Neddyl conf inactive
OCCCNC(=S)Nc1ccc2nccnc2c1	Neddylation inh 49 | Neddyl conf inactive
CCN1CCN(C(=O)c2ccc3nc(-c4ccccc4)c(-c4ccccc4)nc3c2)CC1	Neddylation inh 60 | Neddyl conf active
CCn1c(C)cc(C(=O)CN2C(=O)c3ccccc3S2(=O)=O)c1C	none (no result: ARNT-TACC3 inh)
O=C(CCCn1c(=S)[nH]c2ccccc2c1=O)NC1CCCCC1	none (no result: ARNT-TACC3 inh)
CCN(CC)c1ccc(/C=N/NC(=O)OC)c(O)c1	none
CCN1CCN(C(=O)c2cn(CCOC)c(=O)c3c2c2ccccc2n3C)CC1	Neddylation inh 49 | Neddyl conf inactive
COC(CNC(=O)c1ccc2nc(-c3ccccc3)c(-c3ccccc3)nc2c1)OC	Neddylation inh 49 | Neddyl conf active
CCC(C)c1ccc2oc(-c3ccc(NC(=O)c4ncn[nH]4)cc3)nc2c1 (configuration not stated)	none
CC(C)NC(=O)N(C)C[C@H]1Oc2ncc(-c3ccc(C(=O)N(C)C)cc3)cc2C(=O)N([C@@H](C)CO)C[C@H]1C	none (no result: DAGLB inh, Neddylation inh, NadD inh, sPLA2-III inh)
CC1COCC(C)N1C1=C(Cl)C(=O)c2ccccc2C1=O (configuration not stated)	ARNT-TACC3 inh 30.0
CCC(=O)N(C)C[C@H]1Oc2cc(-c3cccc(F)c3)ccc2S(=O)(=O)N([C@H](C)CO)C[C@@H]1C	none (no result: DAGLB inh, Neddylation inh, NadD inh, sPLA2-III inh)
NCCc1cnc[nH]1	ARNT-TACC3 inh 73!
CCOc1ccc(NC(=O)COC(=O)c2ccc3ncsc3c2)cc1OCC	Neddylation inh 65 (no result: ARNT-TACC3 inh) | Neddyl conf inactive
CN1[C@@H]2c3ccc(-c4ccc(F)cc4)c(=O)n3C[C@@H]2[C@@H](CO)[C@@H]1C(=O)NCC1CC1	none (no result: DAGLB inh, Neddylation inh, NadD inh, sPLA2-III inh)
COc1ccc(C2CC(c3ccccc3)Nc3nc(NC(=O)c4ccco4)nn32)cc1 (configuration not stated)	Neddylation inh 40 | Neddyl conf inactive
CC(NC(=O)C(C)N1c2cccc3cccc(c23)S1(=O)=O)c1ccccc1 (configuration not stated)	Neddylation inh 42 | Neddyl conf inactive
